An excerpt weighted towards active compounds, which were near 21% of everything screened.
CHX counter: counter-screen for Shiga toxin inhibitors: cycloheximide protein synthesis inhibition. cell reporter, cycloheximide protein synthesis inhibition counterscreen. max response, %. hit rate 12% among 300,000; in the data active = max response mostly above about 13%, no sharp cut-off; inactive = mostly below about 14%; also: read at 38.3 µM for the half of the compounds with a filed dose; 0% is about no effect
NS1 inh: inhibitors of influenza NS1 protein function. Potency, µM (highest dose often 46.1 µM), for the others: top-dose activity, positive = more growth. hit rate 0.4% among 270,000; also: potency is read from the fitted curve at half-maximal effect; actives are rising curves; nearly all actives have a fitted effect of over 50% in size
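Read-out: OD600 growth recovery of NS1-expressing budding yeast. Cells grown overnight at 30C in -URA glucose medium, washed, resuspended and diluted 1:100 in 2% galactose assay medium, pH 6.0. Same strain lacking NS1 served as positive control.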
Pf growth 96h: inhibits malaria parasite growth, 96 h; P. falciparum luciferase reporter growth, 96 h; Potency, µM (series often up to 28.7 µM), inactives show top-dose activity change, negative = inhibition, hits mostly inhibitors; hit rate 6.9% among 320,000; AID 504834; active = well fitted inhibition curve with a large enough effect; inconclusive = small, poorly fitted or top-dose-only effect, or another doubt; inactive = no such curve, though single readings can be large or run the other way; also: potency is read from the fitted curve at half-maximal effect; % is scaled to controls: 0 for no effect and ±100 for the full control effect
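Luminescence readout: decreased luciferase signal marks inhibited growth of reporter-expressing P. falciparum in infected red cells (2% hematocrit, 0.05% parasitemia final), exposed to compound two generations (96 h, 37 C, 5% CO2).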
Shiga toxin inh: Shiga toxin inhibition; inhibition, % at 38.7 µM; Vero cells, Shiga toxin protein synthesis inhibition reporter; hit rate 9.2% among 290,000; AID 2315; in the data active = inhibition mostly above about 28%, no sharp cut-off; inactive = mostly below about 43%; also: 0% is about no effect
SARS PLpro yeast: inhibitors of SARS-CoV papain-like protease in yeast; hit rate 0.19% among 330,000; Potency, µM (highest dose often 32.9 µM), inactives show at the top dose activity, positive = growth rescue, actives largely listed as activators; S. cerevisiae expressing SARS-CoV PLpro, growth rescue; also: potency is read from the fitted curve at half-maximal effect; 0% is about no effect; nearly all actives have a fitted effect of over 55% in size
Pf growth 48h: P. falciparum growth inhibition at 48 hours (one generation). Potency, µM (series often up to 28.7 µM), for inactives: top-dose activity change, negative = inhibition, actives largely listed as inhibitors. hit rate 5.9% among 310,000. AID 504832. P. falciparum luciferase growth in erythrocytes, 48 h; active = well fitted inhibition curve with a large enough effect; inconclusive = small, poorly fitted or top-dose-only effect, or another doubt; inactive = no such curve, though single readings can be large or run the other way; also: potency is read from the fitted curve at half-maximal effect; % is scaled to controls: 0 for no effect and ±100 for the full control effect
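Luciferase-expressing parasites in RBCs, 2% Hct / 0.1% parasitemia final; RPMI 1640 + 0.5% Albumax; 37 C, 5% CO2, one generation; luminescence read-out, lower signal = inhibition.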
Active calls of the source: *; ? = inconclusive; nt = no result given; [ ] = remark or other dose. Unless noted, calls follow the shape of the full dose curve.

SMILES	CHX counter	NS1 inh	Pf growth 96h	Shiga toxin inh	SARS PLpro yeast	Pf growth 48h
CCCNC(=O)C1CCN(c2ccc(S(=O)(=O)N3CCOCC3)cc2Cl)CC1	-7	-2%	?	-4	-19%	13µM*
Cn1c(SCC(=O)c2ccc(F)cc2)nnc1-c1ccccc1N	47*	9%	?	123*	-2%	9%
CCC(c1nnnn1CCc1ccccc1)N1CCN(C(=O)c2ccco2)CC1 (stereo not drawn)	-5	-10%	9.3µM*	25	3%	-4%
CC(C)n1nnnc1-c1cccc(Cl)c1	9	?	19%	8	-3%	5%
Cc1nc2c3ccccc3nc(NNC(=O)CCC(=O)NC3CCCC3)n2n1	-5	nt	359%	-7	3%	5%
C[C@@](N)(/C=C\c1ccccc1)C(=O)O	nt	3%	nt	nt	nt	nt
O=C(C1CC1)N1N=C(c2ccncc2)CC1(O)C(F)(F)F (stereo not drawn)	5	2%	89%	-4	0%	1%
O=C(N/N=C/C=C/c1ccccc1)c1ccccn1	55*	-4%	-20%	68*	-3%	83%
CCOc1ccc2nc(NC(=O)CSc3cn[nH]n3)sc2c1	34*	10%	-25%	149*	-2%	84%
COc1ccc(OC)c(NC(=O)C(=O)NNC(=O)C23CC4CC(CC(C4)C2)C3)c1	1	4%	0%	18	-1%	?
COc1cccc(C(=O)Nc2cccc(-c3nnc(-c4ccccc4)o3)c2)c1	nt	-18%	nt	nt	nt	nt
COc1ccc(N2CCN(C(=O)CNC(=O)c3cccs3)CC2)cc1	1	-12%	12%	-4	6%	18%
Nc1cccc(-c2cn3cc(C(F)(F)F)cc(Cl)c3n2)c1	36*	13%	181%	64*	-1%	164%
O=C(NC(=S)NCC1CCCO1)c1ccc(Br)o1 (stereo not drawn)	30*	2%	-3%	67	0%	76%
O=C(Nc1cccc(-c2cnc3ccccc3n2)c1)c1cccc(NC(=O)c2ccco2)c1	43*	10%	nt	46*	4%	nt
CCOc1ccc(-n2nc3c(=O)[nH]nc(C)c3c2C)cc1	1	4%	2%	-4	11%	11%
Cc1cc(-c2nnc(CCC(=O)NCc3ccc(F)c(F)c3)o2)no1	-3	2%	?	-10	0%	8%
COc1ccc2cc(S(=O)(=O)n3cnc(C)c3)ccc2c1	6	6%	?	-6	1%	5%
CCOC(=O)C1C(=O)NC(c2ccccc2)=NC1c1ccc(OC)cc1 (stereo not drawn)	7	nt	32%	-10	1%	?
Cc1cccc(C2=N/C(=C\c3cccs3)C(=O)O2)c1	17	nt	?	15	3%	47%
CCCCCCCCCCCCCC[N+](C)(C)Cc1ccccc1	nt	nt	2.7µM*	nt	nt	1.7µM*
COC(=O)C(Cc1ccccc1)NC(=O)CCNC(=O)c1ccc(Br)cc1 (stereo not drawn)	6	9%	33%	-9	1%	27%
O=C(O)CN(c1ccccn1)S(=O)(=O)c1ccccc1	7	8%	18%	29	-2%	nt
O=C(N1CCOCC1)N(Cc1cccs1)C1CCCC1	-3	4%	7.4µM*	-13	1%	-7%
Oc1ccc(Nc2nc(N3CCCC3)c3ccccc3n2)cc1	-1	-9%	7%	42	-7%	0.47µM*
SMILES	CHX counter	NS1 inh	Pf growth 96h	Shiga toxin inh	SARS PLpro yeast	Pf growth 48h
COc1ccc(/C=N/NC(=O)C(O)(c2ccccc2)c2ccccc2)cc1OC	-2	-17%	-8%	14	9%	-1%
COc1ccc(OC)c(S(=O)(=O)N2CCN(C(=O)c3cc(C4CC4)nn3-c3ccccc3)CC2)c1	nt	nt	9.3µM*	nt	-6%	?
CCOC(=O)C1(Cc2ccc(OC)cc2)CCN(C(=O)CN2CCCCC2=O)CC1	17*	-2%	44%	26*	-1%	26%
CN(C)c1nc(-c2ccccc2)c2cnn(Cc3ccccc3)c2n1	-3	-50%	?	-14	-16%	nt
CC(C)Oc1ccc(CNC2CCOC(C)(C)C2)cc1 (stereo not drawn)	6	-2%	-5%	-17	2%	29%
O=C1CC(c2cccc(Cl)c2)CC(O)=C1C=Nc1cccc(Cl)c1 (stereo not drawn)	-1	-53%	73%	4	-77%	14%
Oc1cccc2ccc(/C=C/c3c(F)cccc3Cl)nc12	53*	-1%	182%	158*	3%	237%
O=C(NNC(=O)c1ccc(Oc2ccc(C3SCCS3)cc2)o1)c1ccc(Cl)cc1	-4	1%	3%	16	2%	4%
C=C(C(=O)c1ccccc1)C(c1ccccc1)C(C)C(=O)c1ccccc1 (stereo not drawn)	7	-1%	12µM*	-5	-3%	?
O=c1oc2ccccc2cc1-c1nc2ccccc2o1	38*	-44%	2%	71*	-3%	44%
COC(=O)c1cc(C(=O)OC)cc(N2C(=O)CN=C2Nc2nc(C)cc(C)n2)c1	0	0%	82%	-13	8%	23%
Cc1ccccc1-c1cc(C(=O)NCc2ccc3c(c2)OCO3)n(CC2CC(c3cccnc3)=NO2)n1 (stereo not drawn)	nt	nt	4.1µM*	nt	-1%	?
CCOc1ccc(NC(=O)c2ccc(-n3cccn3)nc2)cc1	1	nt	103%	-8	-1%	-8%
CC(C)(C)c1ccc(C(=O)Nc2ccc(F)cc2)s1	40*	6%	5%	71*	-3%	31%
CC(=O)N1CCN(S(=O)(=O)c2cccc(C(=O)N(Cc3ccccc3)c3ccc(C)cc3)c2)CC1	nt	nt	?	nt	12%	5.9µM*
c1csc(CNc2ncnc3nc[nH]c23)c1	16*	-62%	?	15	1%	9%
COc1ccc(NC(=O)c2c(NC(=O)CNCc3ccco3)sc3c2CCC3)cc1	8	-16%	?	5	-2%	2.6µM*
C=CCn1c(=NC(=O)c2ccco2)sc2cc(C(=O)OC)ccc21	13	11%	6%	-7	-2%	2%
O=C(CSc1nnc(NC(=O)c2c(F)cccc2Cl)s1)Nc1ccccc1F	8.3*	7%	-1%	19	5%	14%
Cc1cccc2sc(N(CCN(C)C)C(=O)C3CCN(S(=O)(=O)c4cccs4)CC3)nc12	nt	nt	?	nt	0%	12µM*
CCCCCc1nc2c(c(=O)c3ccccc3n2C)c(=O)n1Cc1ccc(OC)cc1	-2	0%	?	-5	0%	?
CCN1CCN(C(=O)NC2CC(=O)N(c3ccc(OC)cc3)C2)CC1 (stereo not drawn)	-1	nt	?	-2	-5%	2%
CN(C)c1nc(C=C(C#N)C#N)c(Cl)n1-c1ccc(F)cc1	24*	nt	?	6	-8%	?

Assay outcomes as filed in PubChem BioAssay.
